Measured values from PubChem BioAssay (NCATS).
A number with no mark means an inactive call. Calls of active or inactive are those of the source. Calls come from the whole dose curve; as a rule, active = well fitted activation curve with a large enough effect; inconclusive = small, poorly fitted or top-dose-only effect, or effect the other way; inactive = flat fitted curve, though single readings scatter.

assay: Cellular Toxicity (caspase-3) Renal Proximal Tubule (AID 667); details: renal proximal tubule cells, primary cells freshly taken from rat, solvent-only wells 0%, staurosporine 100%; series mostly up to 91.7 µM; caspase-3 activation: at the top concentration;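 note: cells exposed to compound for 16 hours at 37 °C before detection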
Excerpt: NIH Chemical Genomics Center [NCGC]
NIH Molecular Libraries Screening Centers Network [MLSCN]
National Institutes of Environmental Health Sciences [NIEHS]
National Toxicology Program [NTP]
We have developed a 1536-well cell-based assay for quantitative high throughput screening (qHTS) against a number of cell lines to determine in vitro caspase 3/7 activity of small molecules. This particular assay uses the primary kidney proximal tubule cells freshly isolated from rat.
NCGC Assay Protocol Summary:
The Caspase-Glo 3/7 assay (Promega) is a homogeneous method to measure caspase-3 and caspase-7 activities in cultured cells. The quantitation of caspase 3/7 activity is based on the cleavage of a peptide-aminoluciferin substrate. After caspase cleaves the substrate the free aminoluciferin is liberated and serves as the substrate of luciferase, which generates the light. The luminescent signal is proportional to the amount of caspase 3/7 activity present.
Using the Caspase-Glo 3/7 assay, the amount of caspase 3/7 activity was measured in the rat kidney proximal tubule cells with complete culture medium following compound treatment for 16 hours. The assay was performed in opaque white 1536-well plates. In the screen, staurosporine and doxorubicin were used as positive controls. Library compounds were measured for their ability to cause the activation of caspase 3/7 in the cell line, as reflected by an increase in luminescence signal, in a concentration-dependent manner. Data were normalized to the controls for basal activity (DMSO only) and 100% stimulation (10 uM staurosporine). AC50 values were determined from concentration-response data modeled with the standard Hill equation.
qHTS protocol for caspase 3/7 assay in rat kidney proximal tubule cells
[Step] [Parameter] [Value] [Description]
1. Reagent; 5 uL; 1000 rat kidney proximal tubule cells/well
2. Time; 5 hr; 37 °C incubation
4. Controls; 23 nL; doxorubicin 7 pM to 100 uM & staurosporine 1.4 pM to 20 uM
5. Time; 16 hr; 37 °C incubation
6. Reagent; 5 uL; Caspase-Glo 3/7 reagent
7. Time; 1 hr; Room Temperature
8. Detection; Luminescence; Viewlux plate reader
Keywords: caspase 3/7, apoptosis, rat kidney proximal tubule cells, luminescence, NTPHTS, NTPHTS_NCGC, NIEHS, EPA, DSSTox, MLSMR, MLSCN, NIH Roadmap, qHTS, NCGC

Row | SMILES | caspase-3 activation [%] | outcome
1 | COC(=O)C1=C(C)NC(C)=C(C(=O)OC)C1c1ccccc1[N+](=O)[O-] | -8.66 | –
2 | Cc1cc(CC(=O)O)n(C)c1C(=O)c1ccc(Cl)cc1 | 4.19 | –
3 | [Cl][In]([Cl])[Cl] | -5.7 | –
4 | NC(=O)c1ncn([C@@H]2O[C@H](CO)[C@@H](O)[C@H]2O)n1 | 2.42 | –
5 | Nc1ccc(S(=O)(=O)Nc2nccs2)cc1 | -4.25 | –
6 | Oc1cccc(O)c1 | 5.63 | –
7 | NCCNCCNCCNCCN | 7.28 | –
8 | NC(=O)N/N=C/c1ccc([N+](=O)[O-])o1 | -14.1 | –
9 | CC1(C)[C@@H]2CC[C@@]1(C)C(=O)C2 | -3.61 | –
10 | NCCNCCNCCN | -0.769 | –
11 | CN(C)CCC=C1c2ccccc2CCc2ccccc21 | 4.79 | –
12 | O=C1O[C@H]([C@@H](O)CO)C(O)=C1O | -5.25 | –
13 | COc1ccccc1O | – | inactive
14 | C[C@]12C[C@H](O)[C@H]3[C@@H](CCC4=CC(=O)CC[C@@]43C)[C@@H]1CC[C@@H]2C(=O)CO | -2.01 | –
15 | CCCCCCCCCCCCOS(=O)(=O)O | – | inactive
16 | Cc1cc2nc3c(=O)[nH]c(=O)nc-3n(C[C@H](O)[C@H](O)[C@H](O)CO)c2cc1C | -9.48 | –
17 | CC12CCC(CC1)C(C)(C)O2 | 0.119 | –
18 | Cc1c(O)cccc1C(=O)N[C@@H](CSc1ccccc1)[C@H](O)CN1C[C@H]2CCCC[C@H]2C[C@H]1C(=O)NC(C)(C)C | 4.97 | –
19 | CCCCOC(=O)c1ccc(O)cc1 | -8.4 | –
20 | O=C1c2c(O)cccc2Cc2cccc(O)c21 | 12.2 | –
